CBX7 inh: CBX7 chromodomain binding inhibitors, primary screen, biochemical, AlphaScreen | normalised signal (fraction of DMSO) (concentration not given with the values) | AlphaScreen His6-CBX7 / biotin-H3K27me3 peptide binding; active compounds read low | Chromobox protein homolog 7 (Homo sapiens), O95931 | AID 1224903, 2016 | 1.1% of 66,000 active; in the data active = normalised signal below about 0.5
Target sequence (O95931 whole entry, looked up): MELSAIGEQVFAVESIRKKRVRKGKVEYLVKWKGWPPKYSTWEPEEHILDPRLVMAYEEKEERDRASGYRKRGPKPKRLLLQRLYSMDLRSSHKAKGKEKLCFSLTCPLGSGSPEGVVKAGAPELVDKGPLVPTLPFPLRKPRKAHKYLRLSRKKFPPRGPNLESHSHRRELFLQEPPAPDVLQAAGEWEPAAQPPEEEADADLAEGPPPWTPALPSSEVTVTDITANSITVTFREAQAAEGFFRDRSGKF
Numbers stand for hits; i = inactive; ! = repeats disagree. This is one part of a sample in which hits are shown more often than they occur.

SMILES	CBX7 inh
COc1ccc(CNC(=O)C2(NS(=O)(=O)c3cccc4cccnc34)CCCCC2)cc1	i
O=C(CC1Sc2ccccc2NC1=O)Nc1ccc2c(c1)OCO2 (configuration not stated)	i
O=C(CC(Sc1cccc2cccnc12)c1ccc(F)cc1)c1cccs1 (configuration not stated)	0.0063
COc1cc(OC)cc(-c2nc(-c3ccccc3)c(-c3ccc(Cl)cc3)[nH]2)c1	i
COc1ccc(-c2ccc(=O)n(CC(=O)Nc3cc(OC)cc(OC)c3)n2)cc1	i
O=C(O)c1ccc(N2C(=O)CC(Nc3ccc(F)cc3)C2=O)cc1 (configuration not stated)	i
COc1ccc(NC2c3ccccc3C(=O)N2Cc2ccccc2Cl)cc1 (configuration not stated)	i
COC(=O)c1c[nH]n2c(NC3CCC(C)CC3)c(-c3cccc(C)c3)nc12 (configuration not stated)	0.24
CC1CCC(NC(=O)Cn2nc(Cc3ccncc3)c3ccccc3c2=O)CC1 (configuration not stated)	i
OC(COc1ccc(Br)cc1)Cn1cnc2ccccc21 (configuration not stated)	i
CN(C)CCNC(=O)c1cc(=O)[nH]c2ccc(S(=O)(=O)N3CCCCCC3)cc12	i
Cc1cccc2nc(-c3ccccn3)c(Nc3ccccc3)n12	0.0053
O=C(Nc1ccc(OC(F)(F)F)cc1)c1cc(-c2ccc(F)cc2)on1	i
O=C(CCN1C(=O)COc2ccccc21)NCc1ccc2c(c1)OCO2	i
CC(C)CCNC(=O)Cn1ncc2ccsc2c1=O	i
COc1ccc(C(NC(=O)CCc2ccccc2)c2ccc3cccnc3c2O)cc1OC (configuration not stated)	0.039
CCCCn1cnc2cc(NCc3cccc(OC)c3)ccc21	0.36
Clc1ccc(-c2cnc(-c3ccncc3)o2)cc1	i
O=C(CCCCn1c(=O)[nH]c2ccsc2c1=O)NCCc1c[nH]c2ccccc12	i
Cc1cc2ncn(CC(O)COc3ccc(C(=O)O)cc3)c2cc1C (configuration not stated)	i
COc1cccc(-c2cc(C(F)(F)F)nc(-n3nnnc3C)n2)c1	i
COc1ccccc1CNc1ccc2c(c1)ncn2-c1ccc(C)cc1	0.22
Oc1ccc(Nc2nc(-c3ccc(Cl)cc3)cs2)cc1	0.44
COc1ccccc1-c1nnc(NC(=O)c2ccc(S(=O)(=O)N3CCCC3)cc2)o1	i
Cc1cccc2nc(-c3ccccn3)c(Nc3ccc(F)cc3)n12	0.059
SMILES	CBX7 inh
Fc1ccc(Nc2c(-c3ccc(Cl)cc3)nc3ncccn23)cc1	i
COc1ccc(NS(=O)(=O)c2ccc3c(c2)n(C)c(=O)c(=O)n3C)cc1	i
Cc1ccc(-n2c(C)nc3c(cnn3-c3ccc(C)cc3)c2=O)cc1	i
Cc1cc(=O)oc2c(CN3CCCC3)c(O)ccc12	i
COc1ccc(-c2[nH]c(-c3cc(OC)c4c(c3)OCO4)nc2-c2ccccc2)cc1	i
CCCCN(CCCC)S(=O)(=O)c1ccc(C(=O)Nc2nc3c(s2)COc2ccccc2-3)cc1	i
Cc1ccc(-c2nc(C(=O)NCc3ccccn3)c(C)o2)cc1	i
Cc1cc2ncn(CC(O)COCc3ccccc3)c2cc1C (configuration not stated)	0.0512
COC(=O)CN(c1ccc2c(c1)OCO2)S(=O)(=O)c1ccc2c(c1)n(C)c(=O)c(=O)n2C	i
Cc1nn(CC(O)Cn2c(C)c(C)c3ccccc32)c(C)c1Br (configuration not stated)	0.436
O=C(CN1C(=O)COc2ccc(Cl)cc21)NCc1ccc(F)cc1	0.42
Cc1ccccc1N1C(=O)c2ccccc2C1Nc1ccc(Br)cc1F (configuration not stated)	i
Cc1c(C(=O)Nc2ccccc2F)sc2ncnc(N3CCN(c4ccccc4F)CC3)c12	i
O=C(Nc1nnc(-c2ccccc2)o1)c1ccc(Cl)c(Cl)c1	i
COc1ccc(CNC(=O)CCc2cn(Cc3ccccc3)c3ccccc23)c(OC)c1	i
CC(=O)Nc1nc(C)c(-c2csc(Nc3ccc(Br)cc3)n2)s1	i
Cc1ccc(OCC(O)Cn2cnc3cc(C)c(C)cc32)cc1 (configuration not stated)	0.0722
COc1ccc(-c2nc(-c3ccccc3)c(-c3ccccc3)[nH]2)cc1O	i
COC(=O)c1c[nH]n2c(NCCc3ccccc3)c(-c3cccc(OC)c3)nc12	i
Cc1c(C(=O)N(C)CCC#N)oc2ccc(S(=O)(=O)N3CCCCCC3)cc12	i
O=C(Nc1nnc(-c2ccc(Cl)s2)o1)c1ccc(S(=O)(=O)N2CCCC2)cc1	0.046
Cc1ccc(S(=O)(=O)c2nc(C)oc2NCc2ccccc2)cc1	i
O=C(CN1C2=NCCN2c2ccccc21)c1ccc(Cl)c(Cl)c1	i
CCOC(=O)N1CCC(Nc2c(NCCOC)c(=O)c2=O)CC1	i
CN(C1CCCCC1)S(=O)(=O)c1ccc(C(=O)Nc2nnc(-c3ccccc3Cl)o2)cc1	i
SMILES	CBX7 inh
COc1ccccc1OCc1nc(C#N)c(NCCc2ccccc2)o1	i
CCOc1ccc(N2C(=O)c3ccccc3C2Nc2cc(OC)cc(OC)c2)cc1 (configuration not stated)	i
O=C(NCc1ccc(F)cc1)c1ccc2c(c1)N(Cc1ccccc1)C(=O)c1ccccc1S2	i
COCCN(CCOC)S(=O)(=O)c1ccc(C(=O)Nc2nnc(-c3ccc(F)cc3)o2)cc1	0.025
COc1ccc(OC)c(-c2nc3ccccc3nc2-c2ccccc2)c1	i
Cc1ccc(Nc2nc(-c3ccc(Cl)cc3)cs2)cc1C	i
COC(=O)c1c[nH]n2c(NC3CCCCCC3)c(-c3cccc(C)c3)nc12	0.44
Cn1c(C(=O)N2CCCC(C(=O)NC3CCCC3)C2)cc2sccc21 (configuration not stated)	i
c1ccc(CNC2CCCc3c2[nH]c2ccc(-c4ccccc4)cc32)cc1 (configuration not stated)	i
Cc1ccc(S(=O)(=O)NCC(NC(c2ccccc2)c2ccccc2)c2ccccc2)cc1 (configuration not stated)	i
O=C(COc1cccc(C(F)(F)F)c1)Nc1ncc(Cc2ccc(Cl)cc2)s1	i
Cc1ccc(C(=O)Nc2ccccc2)cc1S(=O)(=O)N1CCOCC1	i
COc1ccc(CN(C)CCc2ccccn2)cc1OCc1ccccc1	i
Clc1cccc(Nc2c3c(nc4ccc(Cl)cc24)CCCC3)c1	i
NC(=O)c1ccc(-n2nnnc2SCC(=O)Nc2ccccc2)cc1	i
CCOc1ccc(Nc2nc(-c3ccc(OC)c(F)c3)cs2)cc1	i
CC(NC(=O)CN1C(=O)c2ccccc2S1(=O)=O)c1ccccc1 (configuration not stated)	i
COc1ccc(-c2noc(-c3ccc(Br)cc3)n2)cc1OC	i
Cc1ccc(C)c(-c2csc(Nc3ccc(Cl)cc3)n2)c1	i
CCCN1CCN(CCCNC(=O)COc2ccc3c(c2)C(=O)CC(C)(C)O3)CC1	i
CCOc1ccccc1NC(=O)CCCOc1cc(=O)n(C)c2ccccc12	i
Clc1ccc(Nc2nc(-c3ccncc3)cs2)cc1	i
COc1ccc(N2CCN(c3oc(COc4ccc(Cl)cc4)nc3C#N)CC2)cc1	i
Cc1ccc(C(C)C)c(OCCOc2cccc(-c3nc4sc5c(c4c(=O)[nH]3)CCCC5)c2)c1	i
c1csc(-c2nc3cnccn3c2Nc2ccc3c(c2)OCCO3)c1	i
SMILES	CBX7 inh
CCOc1ccc(-c2cc(CCCC(=O)Nc3ccc(C)c(C)c3)no2)cc1	i
COc1cc(Cl)c(C)cc1NC(=O)c1cn(C)c(=O)c2cc(OC)c(OC)cc12	i
NS(=O)(=O)c1ccc(CCNC(=O)c2cc3sccc3n2Cc2ccc(F)cc2)cc1	i
COc1ccc(CCNc2oc(COc3ccc(Cl)cc3)nc2C#N)cc1	i
C=CCc1cc(C)ccc1OCC(O)CN1CCOCC1 (configuration not stated)	i
COc1ccc(-c2noc(CCC(=O)NCCCOC(C)C)n2)cc1	i
COc1cccc(-c2nc(-c3cccs3)c(-c3cccs3)[nH]2)c1	i
Cc1ccc2oc(-c3cccc(NC(=O)c4ccccc4Cl)c3)nc2c1	i
CCN1CCN(c2cc(C)c3cc(NC(=O)c4c(F)cccc4F)ccc3n2)CC1	i
COCCNC(=O)c1ccc2c(c1)ncn2-c1cccc(F)c1	i
